Screening data deposited in PubChem by National Center for Advancing Translational Sciences (NCATS).
SARS PLpro yeast – SARS-CoV PLP inhibition in yeast | S. cerevisiae expressing SARS-CoV PLpro, growth rescue | Potency, µM (highest dose often 32.9 µM), hits mostly activators | AID 485353 | 0.19% of 330,000 active; calls by dose curve; note: nearly all actives have a fitted effect of over 55% in size
AMA1 RON2 block – inhibitors of Plasmodium falciparum AMA1-RON2 interaction | AlphaScreen AMA1-biotinylated RON2 peptide binding | 0.2% of 360,000 active | Potency, µM (titrated, usually from 58.2 µM), actives largely listed as inhibitors; note: nearly all actives have a fitted effect of over 45% in size
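AMA1 (3D7) with his tag at 25 nM final met compounds first, then biotinylated RON2 peptide at 25 nM; detection used donor plus acceptor beads, 10 µg/mL apiece, read by AlphaScreen after 30 min at room temperature.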
Pf growth 48h – inhibits P. falciparum growth in the first generation, 48 h | P. falciparum luciferase growth in erythrocytes, 48 h | Potency, µM (doses to about 28.7 µM), hits mostly inhibitors | 5.9% of 310,000 active
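Here the parasites carry a stable luciferase gene and grow inside erythrocytes in Albumax-based RPMI medium with compound for one erythrocytic cycle. Activity is scored as loss of luminescent signal.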
Pf growth 96h – inhibits malaria parasite growth, 96 h. P. falciparum luciferase reporter growth, 96 h. Potency, µM (titrated, usually from 28.7 µM), hits mostly inhibitors. 6.9% of 320,000 active. AID 504834
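Erythrocytes infected with luciferase-expressing P. falciparum were dispensed at 2% hematocrit and 0.05% parasitemia (final), then incubated with compounds 96 hours at 37 C in 5% CO2. Luminescence after detection reagent addition reported growth.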
Each line names hits and unclear results; the compound was inactive in the other large screens. The list is not random: actives were taken first. Their share in the collection is about 9.4%. Unless noted, calls come from the whole dose curve; as a rule, active = well fitted curve in the direction sought with a large enough effect; inconclusive = small, poorly fitted or top-dose-only effect, or another doubt; inactive = no such curve, though single readings can be large; an effect the other way counts as inactive or inconclusive.

S=C(NCCN(C1CCCCC1)C1CCCC1)Nc1cccc(Cl)c1	Pf growth 48h 2.9µM
CCN(CC(=O)Nc1ccccc1OC)C(=O)c1ccc(NC(=O)c2cccs2)cc1	Pf growth 48h 7.4µM, Pf growth 96h inconclusive
O=C1NC(=O)C2(N1)c1ccccc1-c1ccccc12	none (no result: SARS PLpro yeast, Pf growth 48h, Pf growth 96h)
Cc1cccc(N(C(=O)c2snc(C(N)=O)c2N)C(C(=O)NCC2CCCO2)c2ccc(N(C)C)cc2)c1C (stereo not drawn)	Pf growth 48h inconclusive, Pf growth 96h 7.38µM
Cc1ccccc1/C=C/c1cc[n+](C)cc1	Pf growth 48h 5.22µM, Pf growth 96h inconclusive
CCCCC(=O)NC(c1ccco1)c1c(O)ccc2ccccc12 (stereo not drawn)	Pf growth 48h 12µM, Pf growth 96h inconclusive
CCCCCc1c(C)nc(Nc2nc(C)c3cc(OC)ccc3n2)[nH]c1=O	Pf growth 96h inconclusive
CCCCN1C(=O)C(O)=C(C(C)=O)C1c1ccc(OC)cc1OC (stereo not drawn)	none
CCN(CC)CCOc1cccc(C(C)C)c1	none
CCCN(C)C1CN(Cc2cn(Cc3ccc(C(F)(F)F)cc3)nn2)S(=O)(=O)C1 (stereo not drawn)	none (no result: SARS PLpro yeast, Pf growth 48h, Pf growth 96h)
Cc1ccc(-c2csc3nc(SCC(N)=O)n(Cc4ccccc4)c(=O)c23)cc1	Pf growth 48h 13µM
COC(=O)C1=C(C)NC(C)=C(C(=O)OC)C1c1ccccc1OCc1c(C)no[n+]1[O-]	Pf growth 48h 11.7µM
Cc1ccc(NC(=O)COc2ncnc3ccccc23)cc1S(=O)(=O)N1CCOCC1	Pf growth 96h inconclusive
CCC(NC(=O)c1ccncc1)c1ccccc1 (stereo not drawn)	Pf growth 96h 15µM
CCCCCCCCCC(=O)N[C@@H]1c2cc(OC)c(OC)cc2C[C@H]1O	none (no result: Pf growth 48h, Pf growth 96h)
COc1ccc(NC(=O)CCN2C(=O)[C@@H]3[C@H](C2=O)[C@H]2C=C[C@@H]3C2)cc1	none
Cc1cc(C)n(-c2nc3ccccc3c(=O)n2OCC(=O)Nc2c(C)cccc2C)n1	Pf growth 48h inconclusive, Pf growth 96h 13µM
CC(Oc1ccc(Cl)cc1)C(=O)Nc1cccc(S(=O)(=O)N2CCCC2)c1 (stereo not drawn)	none (no result: SARS PLpro yeast, Pf growth 48h, Pf growth 96h)
CCOc1ccc(NC(=O)COC(=O)c2ccc3c(c2)C(=O)N(CCc2ccccc2)C3=O)cc1	Pf growth 48h inconclusive
CC(=O)N(C1=C(N)C(=O)c2ccccc2C1=O)C(C)C	Pf growth 48h 13µM, Pf growth 96h 9.3µM
COCCNC(=O)CN1C(=O)CSc2ccc(S(=O)(=O)N3CCOCC3)cc21	Pf growth 96h inconclusive
CCCCCN=CC1=C(O)CC(c2ccccc2)CC1=O (stereo not drawn)	none
COC(=O)N[C@H](c1ccccc1)[C@@]1(C)C[C@@H]1[C@@H](C)C(=O)Nc1ccc2ccccc2c1	none (no result: SARS PLpro yeast, Pf growth 48h, Pf growth 96h)
CC1CN(CCOc2cccc(Oc3ccccc3)c2)CC(C)O1 (stereo not drawn)	AMA1 RON2 block 25µM, Pf growth 96h inconclusive
O=S(=O)(c1ccc2nc(N3CCN(c4ccc(F)cc4)CC3)ccc2c1)N1CCCCC1	AMA1 RON2 block inconclusive, Pf growth 96h 13µM
CC(C)C[C@H](NC(=O)c1[nH]cnc1C(=O)Nc1ccc(CNC(=O)OC(C)(C)C)cc1)C(=O)OC(C)(C)C	Pf growth 48h 8.28µM, Pf growth 96h 6.57µM
CN(Cc1ccccc1)c1cc2c(c3c1ccn3C)C1CCC2C1 (stereo not drawn)	AMA1 RON2 block 16µM (no result: SARS PLpro yeast, Pf growth 48h, Pf growth 96h)
CCCCCC(=O)Nc1nc(C)c(-c2csc(Nc3cc(OC)ccc3OC)n2)s1	Pf growth 48h 6.6µM, Pf growth 96h 12µM
Cc1c(C2(c3c(C)n(C)n(-c4ccccc4)c3=O)C(=O)Nc3ccc(F)cc32)c(=O)n(-c2ccccc2)n1C	none (no result: Pf growth 96h)
O=C1C(=O)c2ncccc2-c2cccnc21	Pf growth 48h 0.67µM (no result: SARS PLpro yeast, AMA1 RON2 block)
Cc1ccc(S(=O)(=O)/N=C2\CN(C)C(=O)N2C)cc1	Pf growth 96h 4.7µM
CC(C)(C)NC(=O)CSc1nc(N)cc(=O)[nH]1	Pf growth 48h inconclusive
COc1ccc(N(C)S(=O)(=O)c2cccc(C(=O)Nc3ccc(-n4cnnn4)cc3)c2)cc1	Pf growth 48h 10µM, Pf growth 96h inconclusive
Oc1ccc(Nc2ccnc3cc(Cl)ccc23)cc1	Pf growth 48h 1µM, Pf growth 96h 1.9µM
O=C(COc1ccc(F)cc1)Nc1nnc(C2CC2)s1	none
COc1ccc(/C=C/c2ccc3c(Br)ccc(O)c3n2)cc1	none
O=C(NCCN1CCOCC1)c1ccc(S(=O)(=O)Nc2ccccc2)cc1	none (no result: Pf growth 48h, Pf growth 96h)
O=C(Cn1nnc(-c2cccs2)n1)OC1CCCCC1	Pf growth 96h inconclusive
Cc1cccc(CN2CCc3c([nH]c4ccccc34)C2CC(C)C)n1 (stereo not drawn)	Pf growth 48h 9.3µM, Pf growth 96h 10µM
CCOC(=O)N1CCN(c2ccc(Cl)cc2)CC1	Pf growth 96h inconclusive
CCOc1cc(CNc2ccc(N(C)C)cc2)cc(Br)c1OCC(=O)NC(C)(C)C	AMA1 RON2 block 25µM, Pf growth 48h 0.66µM, Pf growth 96h inconclusive
OCC[C@H]1C[C@@H](O)[C@H](O)[C@]2(Cc3ccccc3O2)O1	none
CCCC(=O)N(CCN1CCOCC1)c1nc2c(C)cccc2s1	Pf growth 96h inconclusive
O=C(COc1cccnc1[N+](=O)[O-])NCc1ccc2c(c1)OCO2	none
CCc1ccc(NC(=O)CSc2nnc(CNC(=O)c3cccs3)o2)cc1	Pf growth 96h inconclusive
COc1ccccc1NC(=O)Cn1c(=O)n(-c2ccccc2)c(=O)c2oc3ccccc3c21	none
COc1ccc(-n2nc(C(=O)NCC(=O)NC3CCCC(C)C3C)c3ccccc3c2=O)c(OC)c1 (stereo not drawn)	Pf growth 48h inconclusive, Pf growth 96h 5.9µM
OC(CC(O)c1ccccc1)c1ccccc1 (stereo not drawn)	none (no result: SARS PLpro yeast, Pf growth 48h, Pf growth 96h)
COc1ccc(OCCOc2ccc(S(=O)(=O)N3CCCC3)cc2C(N)=O)cc1	Pf growth 96h 3.7µM
COc1cccc2cc(C(=O)OCC(=O)N3CC(C)OC(C)C3)c(=O)oc12 (stereo not drawn)	none (no result: Pf growth 48h, Pf growth 96h)
O=S(=O)(Nc1cccc(-c2ccc(N3CCCCCC3)nn2)c1)c1ccccc1Cl	Pf growth 96h inconclusive
COc1ccc(S(=O)(=O)NCCc2c[nH]c3ccc(Cl)cc23)cc1	Pf growth 96h inconclusive
CS(=O)(=O)c1cccc(-c2nnc(NC(=O)c3ccc(S(=O)(=O)N4CCCC4)cc3)o2)c1	Pf growth 48h inconclusive, Pf growth 96h 13.1µM
O=C1N(c2ccccc2C(F)(F)F)O[C@]1(c1ccccc1)C1CCCC1	Pf growth 48h 1.7µM, Pf growth 96h 1.3µM
N#CC(=C=[N-])c1nc2ccccc2nc1-[n+]1cccc(NC(=O)c2cccs2)c1	none
Cc1ccc(C)c(NC(=O)CN(C)C(=O)c2cc(S(=O)(=O)N3CCOCC3)ccc2N2CCCC2)c1	Pf growth 48h inconclusive, Pf growth 96h inconclusive
